Test results from ChEMBL document CHEMBL1961873, “Compounds: GSK PKIS; Assays: Nanosyn kinase panel” (2012).

Tests used:
[1] = biological target: Sphingosine kinase 1 (Homo sapiens) (UniProt Q9NYA1); details: at 1 µM;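 further: mean SPHK1 inhibition value reported from the GSK PKIS kinase panel screen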
[2] = biological target: T1, Sphingosine kinase 2 (Homo sapiens) (UniProt Q9NRA0); details: at 0.1 µM
T1 sequence (whole entry): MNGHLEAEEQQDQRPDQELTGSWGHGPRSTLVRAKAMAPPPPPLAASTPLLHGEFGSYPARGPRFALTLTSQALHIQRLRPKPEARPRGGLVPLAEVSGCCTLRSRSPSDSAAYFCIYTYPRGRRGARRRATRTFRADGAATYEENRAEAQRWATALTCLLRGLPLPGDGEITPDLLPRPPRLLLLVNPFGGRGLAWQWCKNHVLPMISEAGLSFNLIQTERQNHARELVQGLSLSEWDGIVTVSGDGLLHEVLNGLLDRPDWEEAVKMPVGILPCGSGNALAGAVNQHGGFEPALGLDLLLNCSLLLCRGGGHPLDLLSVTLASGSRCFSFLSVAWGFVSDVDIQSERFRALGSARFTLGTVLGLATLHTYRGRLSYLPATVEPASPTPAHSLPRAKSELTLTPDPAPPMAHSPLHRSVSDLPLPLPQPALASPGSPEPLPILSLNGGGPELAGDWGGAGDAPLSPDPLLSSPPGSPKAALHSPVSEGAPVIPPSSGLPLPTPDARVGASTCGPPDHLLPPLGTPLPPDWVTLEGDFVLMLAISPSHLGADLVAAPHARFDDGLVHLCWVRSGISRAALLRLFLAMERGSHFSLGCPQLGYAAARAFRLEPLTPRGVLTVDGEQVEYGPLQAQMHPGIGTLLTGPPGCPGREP

[3] = biological target: T1, Sphingosine kinase 2 (Homo sapiens); details: at 1 µM
[4] = biological target: Casein kinase II subunit alpha (Homo sapiens) (UniProt P68400); details: at 0.1 µM
Sequence of Casein kinase II subunit alpha (Homo sapiens) (P68400 whole entry, looked up): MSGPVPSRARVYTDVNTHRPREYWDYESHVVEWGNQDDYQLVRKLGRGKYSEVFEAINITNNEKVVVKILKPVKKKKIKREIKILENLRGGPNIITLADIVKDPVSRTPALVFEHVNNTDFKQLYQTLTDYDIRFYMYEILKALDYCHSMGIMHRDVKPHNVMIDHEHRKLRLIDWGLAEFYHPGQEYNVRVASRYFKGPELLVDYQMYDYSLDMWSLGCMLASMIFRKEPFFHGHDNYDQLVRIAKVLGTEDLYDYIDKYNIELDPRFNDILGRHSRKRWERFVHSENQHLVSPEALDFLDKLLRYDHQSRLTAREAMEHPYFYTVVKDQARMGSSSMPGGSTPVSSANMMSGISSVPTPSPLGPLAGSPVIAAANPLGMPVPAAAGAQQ

[5] = biological target: Casein kinase II subunit alpha (Homo sapiens) (UniProt P68400); details: at 1 µM
[6] = biological target: T2, Inhibitor of nuclear factor kappa-B kinase subunit alpha (Homo sapiens) (UniProt O15111); details: at 0.1 µM
T2 sequence (whole entry): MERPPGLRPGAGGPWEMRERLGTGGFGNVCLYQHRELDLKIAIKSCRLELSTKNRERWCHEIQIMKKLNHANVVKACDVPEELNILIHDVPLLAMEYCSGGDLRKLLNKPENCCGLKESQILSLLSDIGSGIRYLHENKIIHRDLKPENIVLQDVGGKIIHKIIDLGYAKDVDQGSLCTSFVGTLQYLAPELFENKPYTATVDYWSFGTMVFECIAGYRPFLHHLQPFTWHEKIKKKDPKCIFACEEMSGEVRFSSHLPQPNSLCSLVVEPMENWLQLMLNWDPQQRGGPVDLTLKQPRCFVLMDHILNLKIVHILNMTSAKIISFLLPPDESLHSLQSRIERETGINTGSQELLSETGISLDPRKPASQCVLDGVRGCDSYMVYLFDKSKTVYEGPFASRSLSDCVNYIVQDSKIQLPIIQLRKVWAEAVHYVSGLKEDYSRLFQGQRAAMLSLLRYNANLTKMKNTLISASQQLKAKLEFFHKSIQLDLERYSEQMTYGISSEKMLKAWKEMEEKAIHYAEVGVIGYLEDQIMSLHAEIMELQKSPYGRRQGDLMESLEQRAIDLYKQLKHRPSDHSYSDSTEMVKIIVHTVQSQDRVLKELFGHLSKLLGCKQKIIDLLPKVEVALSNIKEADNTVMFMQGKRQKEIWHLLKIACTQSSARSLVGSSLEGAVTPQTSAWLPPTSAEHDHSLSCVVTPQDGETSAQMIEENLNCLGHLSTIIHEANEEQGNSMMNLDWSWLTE

[7] = biological target: T2, Inhibitor of nuclear factor kappa-B kinase subunit alpha (Homo sapiens); details: at 1 µM
[8] = biological target: T3, Inhibitor of nuclear factor kappa-B kinase subunit beta (Homo sapiens) (UniProt O14920); details: at 0.1 µM
T3 sequence (whole entry): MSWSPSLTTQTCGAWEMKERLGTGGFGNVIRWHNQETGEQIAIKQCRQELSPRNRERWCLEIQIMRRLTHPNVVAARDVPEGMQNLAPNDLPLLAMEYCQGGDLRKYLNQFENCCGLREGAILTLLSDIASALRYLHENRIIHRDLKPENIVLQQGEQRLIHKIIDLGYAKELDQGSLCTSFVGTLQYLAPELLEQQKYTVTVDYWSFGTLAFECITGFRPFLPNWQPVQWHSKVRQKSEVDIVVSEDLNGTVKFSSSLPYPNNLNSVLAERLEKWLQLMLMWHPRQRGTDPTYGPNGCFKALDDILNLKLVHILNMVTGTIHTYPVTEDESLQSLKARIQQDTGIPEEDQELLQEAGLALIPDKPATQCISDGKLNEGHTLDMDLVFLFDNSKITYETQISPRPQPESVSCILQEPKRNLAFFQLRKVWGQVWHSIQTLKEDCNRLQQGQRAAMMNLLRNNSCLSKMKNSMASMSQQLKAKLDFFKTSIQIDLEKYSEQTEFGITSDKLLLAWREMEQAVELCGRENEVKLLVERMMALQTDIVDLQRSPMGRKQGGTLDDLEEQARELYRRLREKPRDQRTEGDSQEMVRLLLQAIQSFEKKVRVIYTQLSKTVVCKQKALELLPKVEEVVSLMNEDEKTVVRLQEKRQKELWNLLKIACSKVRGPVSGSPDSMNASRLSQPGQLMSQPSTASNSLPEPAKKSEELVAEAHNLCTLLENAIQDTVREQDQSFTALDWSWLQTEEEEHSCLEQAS

[9] = biological target: T3, Inhibitor of nuclear factor kappa-B kinase subunit beta (Homo sapiens); details: at 1 µM
[10] = biological target: T4, Inhibitor of nuclear factor kappa-B kinase subunit epsilon (Homo sapiens) (UniProt Q14164); details: at 0.1 µM
T4 sequence (whole entry): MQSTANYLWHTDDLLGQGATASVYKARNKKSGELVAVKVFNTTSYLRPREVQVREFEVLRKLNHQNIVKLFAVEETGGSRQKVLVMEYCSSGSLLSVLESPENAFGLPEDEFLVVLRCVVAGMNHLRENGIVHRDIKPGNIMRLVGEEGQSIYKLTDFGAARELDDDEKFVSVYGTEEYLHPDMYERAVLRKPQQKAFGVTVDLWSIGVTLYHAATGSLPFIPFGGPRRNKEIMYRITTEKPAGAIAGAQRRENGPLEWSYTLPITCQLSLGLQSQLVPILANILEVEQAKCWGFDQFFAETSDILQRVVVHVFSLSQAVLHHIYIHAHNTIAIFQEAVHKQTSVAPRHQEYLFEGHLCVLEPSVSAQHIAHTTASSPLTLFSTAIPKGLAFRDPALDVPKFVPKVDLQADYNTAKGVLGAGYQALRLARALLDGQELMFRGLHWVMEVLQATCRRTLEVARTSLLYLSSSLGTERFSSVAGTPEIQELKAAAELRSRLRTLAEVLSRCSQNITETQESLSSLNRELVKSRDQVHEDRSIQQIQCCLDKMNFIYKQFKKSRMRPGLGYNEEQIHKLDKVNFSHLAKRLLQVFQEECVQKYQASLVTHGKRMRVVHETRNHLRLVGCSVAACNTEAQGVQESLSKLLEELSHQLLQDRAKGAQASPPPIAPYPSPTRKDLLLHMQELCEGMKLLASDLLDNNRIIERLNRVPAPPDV

[11] = biological target: T4, Inhibitor of nuclear factor kappa-B kinase subunit epsilon (Homo sapiens); details: at 1 µM
[12] = biological target: T5, Serine/threonine-protein kinase Nek1 (Homo sapiens) (UniProt Q96PY6); details: at 0.1 µM
T5 sequence (whole entry): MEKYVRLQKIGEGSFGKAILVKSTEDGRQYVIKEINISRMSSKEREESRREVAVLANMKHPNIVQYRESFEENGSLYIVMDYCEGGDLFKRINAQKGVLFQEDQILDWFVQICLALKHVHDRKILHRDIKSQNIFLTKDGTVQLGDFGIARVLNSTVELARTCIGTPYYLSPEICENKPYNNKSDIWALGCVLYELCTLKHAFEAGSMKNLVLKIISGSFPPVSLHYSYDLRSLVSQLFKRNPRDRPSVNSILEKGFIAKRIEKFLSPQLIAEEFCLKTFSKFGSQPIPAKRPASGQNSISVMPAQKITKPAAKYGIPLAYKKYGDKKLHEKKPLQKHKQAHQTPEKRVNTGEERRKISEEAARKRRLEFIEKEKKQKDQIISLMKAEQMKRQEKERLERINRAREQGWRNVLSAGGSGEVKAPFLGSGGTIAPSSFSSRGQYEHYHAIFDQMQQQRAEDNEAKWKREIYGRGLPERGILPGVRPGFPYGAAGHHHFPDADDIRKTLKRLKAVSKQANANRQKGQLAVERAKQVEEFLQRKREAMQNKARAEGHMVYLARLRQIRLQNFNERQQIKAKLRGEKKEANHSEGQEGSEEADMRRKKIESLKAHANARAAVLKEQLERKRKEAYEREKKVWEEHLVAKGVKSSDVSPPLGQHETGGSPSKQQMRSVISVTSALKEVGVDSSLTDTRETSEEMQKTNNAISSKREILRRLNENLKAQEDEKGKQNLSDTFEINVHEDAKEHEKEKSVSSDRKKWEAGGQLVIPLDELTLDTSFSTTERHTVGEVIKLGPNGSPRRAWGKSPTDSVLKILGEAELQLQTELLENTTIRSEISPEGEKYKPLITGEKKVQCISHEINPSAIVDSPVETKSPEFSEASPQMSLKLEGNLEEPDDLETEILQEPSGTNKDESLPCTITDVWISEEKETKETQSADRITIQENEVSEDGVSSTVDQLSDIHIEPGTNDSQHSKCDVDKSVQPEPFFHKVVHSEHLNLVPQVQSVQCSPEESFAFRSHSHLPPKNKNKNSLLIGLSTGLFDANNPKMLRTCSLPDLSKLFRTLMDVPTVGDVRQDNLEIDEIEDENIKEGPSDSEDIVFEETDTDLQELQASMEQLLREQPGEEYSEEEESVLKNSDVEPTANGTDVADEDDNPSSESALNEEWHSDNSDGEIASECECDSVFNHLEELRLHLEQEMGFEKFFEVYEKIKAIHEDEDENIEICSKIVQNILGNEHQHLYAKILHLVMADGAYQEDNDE

[13] = biological target: T5, Serine/threonine-protein kinase Nek1 (Homo sapiens); details: at 1 µM
[14] = biological target: T6, Serine/threonine-protein kinase Nek2 (Homo sapiens) (UniProt P51955); details: at 0.1 µM
T6 sequence (whole entry): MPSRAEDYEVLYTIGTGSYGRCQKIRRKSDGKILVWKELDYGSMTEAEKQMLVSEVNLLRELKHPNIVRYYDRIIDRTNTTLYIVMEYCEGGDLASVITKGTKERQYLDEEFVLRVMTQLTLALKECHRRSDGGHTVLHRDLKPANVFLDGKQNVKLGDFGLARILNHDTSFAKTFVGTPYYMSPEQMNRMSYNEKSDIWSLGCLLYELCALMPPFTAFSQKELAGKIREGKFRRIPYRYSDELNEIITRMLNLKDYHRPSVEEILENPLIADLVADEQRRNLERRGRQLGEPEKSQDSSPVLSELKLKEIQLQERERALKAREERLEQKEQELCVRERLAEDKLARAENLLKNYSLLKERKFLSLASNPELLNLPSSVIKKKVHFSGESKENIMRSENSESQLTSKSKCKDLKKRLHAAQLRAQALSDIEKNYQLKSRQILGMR

[15] = biological target: T6, Serine/threonine-protein kinase Nek2 (Homo sapiens); details: at 1 µM
[16] = biological target: Serine/threonine-protein kinase Nek6 (Homo sapiens) (UniProt Q9HC98); details: at 0.1 µM
Sequence of Serine/threonine-protein kinase Nek6 (Homo sapiens) (Q9HC98 whole entry): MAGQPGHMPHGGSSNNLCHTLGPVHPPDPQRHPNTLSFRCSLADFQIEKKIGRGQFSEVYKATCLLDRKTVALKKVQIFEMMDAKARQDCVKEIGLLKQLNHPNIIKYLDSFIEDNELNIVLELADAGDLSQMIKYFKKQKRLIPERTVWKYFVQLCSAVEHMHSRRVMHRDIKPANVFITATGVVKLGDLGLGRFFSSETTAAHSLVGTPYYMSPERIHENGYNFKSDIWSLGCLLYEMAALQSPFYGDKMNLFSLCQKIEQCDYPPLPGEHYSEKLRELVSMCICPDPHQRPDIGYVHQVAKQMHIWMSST

[17] = biological target: Serine/threonine-protein kinase Nek6 (Homo sapiens) (UniProt Q9HC98); details: at 1 µM
[18] = biological target: Serine/threonine-protein kinase Nek7 (Homo sapiens) (UniProt Q8TDX7); details: at 0.1 µM
Sequence of Serine/threonine-protein kinase Nek7 (Homo sapiens) (Q8TDX7 whole entry, looked up): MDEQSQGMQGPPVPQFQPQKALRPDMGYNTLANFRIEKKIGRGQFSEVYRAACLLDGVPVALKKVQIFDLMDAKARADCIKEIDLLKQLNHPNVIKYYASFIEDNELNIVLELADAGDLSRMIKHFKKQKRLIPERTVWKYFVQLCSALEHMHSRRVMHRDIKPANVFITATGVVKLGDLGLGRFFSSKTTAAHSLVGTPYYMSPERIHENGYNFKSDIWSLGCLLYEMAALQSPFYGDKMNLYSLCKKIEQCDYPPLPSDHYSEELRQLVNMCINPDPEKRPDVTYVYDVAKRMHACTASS

[19] = biological target: Serine/threonine-protein kinase Nek7 (Homo sapiens) (UniProt Q8TDX7); details: at 1 µM
[20] = biological target: T7, Serine/threonine-protein kinase Nek9 (Homo sapiens) (UniProt Q8TD19); details: at 0.1 µM;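 further: reported value is the mean percent inhibition of NEK9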
T7 sequence (whole entry): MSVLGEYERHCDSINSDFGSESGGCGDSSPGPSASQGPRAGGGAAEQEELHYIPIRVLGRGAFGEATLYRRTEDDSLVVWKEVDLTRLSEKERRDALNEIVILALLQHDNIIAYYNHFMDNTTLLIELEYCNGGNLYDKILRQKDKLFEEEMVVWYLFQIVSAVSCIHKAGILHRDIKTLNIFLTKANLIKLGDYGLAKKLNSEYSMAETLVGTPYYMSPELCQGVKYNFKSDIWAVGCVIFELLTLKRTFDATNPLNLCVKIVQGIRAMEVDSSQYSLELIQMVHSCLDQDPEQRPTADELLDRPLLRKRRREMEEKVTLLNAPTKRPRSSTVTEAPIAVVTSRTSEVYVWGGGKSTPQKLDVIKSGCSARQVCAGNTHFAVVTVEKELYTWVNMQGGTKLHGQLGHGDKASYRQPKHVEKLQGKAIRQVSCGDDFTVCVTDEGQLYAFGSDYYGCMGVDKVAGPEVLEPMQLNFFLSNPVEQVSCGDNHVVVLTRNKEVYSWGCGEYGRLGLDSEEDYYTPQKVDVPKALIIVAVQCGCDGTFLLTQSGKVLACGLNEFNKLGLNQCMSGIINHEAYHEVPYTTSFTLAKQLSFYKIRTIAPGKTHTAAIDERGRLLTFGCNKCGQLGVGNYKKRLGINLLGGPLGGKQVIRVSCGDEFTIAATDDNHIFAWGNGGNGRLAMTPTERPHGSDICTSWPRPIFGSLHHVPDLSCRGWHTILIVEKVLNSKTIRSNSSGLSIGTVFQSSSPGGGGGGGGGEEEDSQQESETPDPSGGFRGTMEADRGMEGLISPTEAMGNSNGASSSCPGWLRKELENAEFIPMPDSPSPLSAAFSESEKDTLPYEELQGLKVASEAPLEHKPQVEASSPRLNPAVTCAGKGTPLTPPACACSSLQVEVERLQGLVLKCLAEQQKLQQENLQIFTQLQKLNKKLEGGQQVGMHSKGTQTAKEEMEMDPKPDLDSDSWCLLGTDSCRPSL

Sequence of Sphingosine kinase 1 (Homo sapiens) (Q9NYA1 whole entry): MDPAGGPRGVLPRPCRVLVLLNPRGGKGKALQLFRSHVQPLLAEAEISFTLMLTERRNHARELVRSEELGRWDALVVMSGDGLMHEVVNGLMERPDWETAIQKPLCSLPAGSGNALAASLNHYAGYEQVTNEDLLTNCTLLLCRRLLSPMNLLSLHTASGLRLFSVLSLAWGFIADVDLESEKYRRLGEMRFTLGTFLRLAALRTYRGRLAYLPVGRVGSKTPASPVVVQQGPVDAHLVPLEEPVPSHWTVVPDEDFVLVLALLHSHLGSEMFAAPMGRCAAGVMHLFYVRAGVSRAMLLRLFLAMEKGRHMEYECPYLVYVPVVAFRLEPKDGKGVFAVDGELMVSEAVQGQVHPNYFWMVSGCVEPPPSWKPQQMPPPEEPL

Row | SMILES | inhibition [1] [%] | inhibition [2] [%] | inhibition [3] [%] | inhibition [4] [%] | inhibition [5] [%] | inhibition [6] [%] | inhibition [7] [%] | inhibition [8] [%] | inhibition [9] [%] | inhibition [10] [%] | inhibition [11] [%] | inhibition [12] [%] | inhibition [13] [%] | inhibition [14] [%] | inhibition [15] [%] | inhibition [16] [%] | inhibition [17] [%] | inhibition [18] [%] | inhibition [19] [%] | inhibition [20] [%]
1 | O=C(O[C@H]1CN[C@H](C#Cc2cc3ncnc(Nc4ccc5c(ccn5Cc5cc(F)ccc5F)c4)c3s2)C1)N1CCOCC1 | -2.46 | 0 | 1.37 | 7.47 | 0.25 | 8.85 | 10.1 | 7.42 | 9.24 | 6.23 | 3.8 | 2.94 | 1.91 | 2.01 | 7.68 | 4.81 | 1.23 | 4.67 | 3.63 | 4.24
2 | N#Cc1cccc(Nc2ncc(-c3ccccc3)o2)c1 | -2.86 | 0.09 | -1.96 | 2.39 | 11.7 | 5.02 | 3.79 | 3.29 | 5.96 | 5.55 | 6.35 | 1.6 | 2.44 | 2.51 | 0.06 | 1.87 | 5.4 | 2.82 | 1.01 | 8.32
